In PubChem BioAssay (NCI):
The panel holds about 83,000 compounds, 20% with a hit somewhere; the sample as a whole holds those more often.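 Each cell line was grown in a 96-well plate and treated with one concentration of compound for 48 hours. Values below 10 were considered active.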 Calls of active or inactive are those of the source.

test system: NCI/ADR-RES ovarian; experiment: NCI-60 one-dose screen, 48 h (100 = growth as untreated, 0 = no growth, -100 = all killed); conditions: 10 µM unless noted
Protocol: Growth inhibition of the NCI/ADR-RES human […] tumor cell line is measured as a screen for anti-cancer activity. Cells are grown in 96 well plates and exposed to the test compound for 48 hours. Compounds are tested at a single concentration, which is 10^-5 M for most compounds. The reported endpoint is percent growth (GI% or GIPRCNT), where numbers from 0 - 100% represent growth inhibition, and numbers from -100% - 0 represent cell death. For example, a value of 40 represents 60% growth inhibition. A value of 0 means no net growth occurred over the course of the experiment. A value of -40 indicates 40% of cells at the beginning of the experiment died by the end of the experiment. A value of -100 means all cells are dead at the end of the experiment.
NCI-60 Human Tumor Cell Lines Screen was performed using the standard one-dose NCI protocol, which is described in more detail at https://dtp.cancer.gov/discovery_development/nci-60/default.htm.
Compounds with GIPRCNT values below 10 were considered active. Activity score was based on GIPRCNT using the following formula: […]
Score is 0 for GIPRCNT values of 100 or above, 50 for GIPRCNT values of 0, and 100 for GIPRCNT values of -100.

**Q.** With `C[C@@H]1C(=O)N(C[C@H](Cc2ccccc2)NC(=O)OCc2ccccc2)[C@]1(Cc1ccccc1)C(=O)OC(C)(C)C` as the compound, how does the growth read?
**A.** 63% (inactive)

**Q.** Which growth does the source give for `O=C(Oc1ccc([N+](=O)[O-])cc1)c1ccc(CBr)cc1` here?
**A.** 99.3% (inactive)

**Q.** With `C=C1C(=O)O[C@H]2[C@H]1CC/C(COC(=O)/C=C/C(=O)NCc1ccc(Cn3c(=O)sn(-c4ccccc4)c3=O)cc1)=C\CC[C@@]1(C)O[C@@H]21` as the compound, how does the growth read?
**A.** 94.1% (inactive)

**Q.** `COc1ccc(/C(C)=C(\c2ccc(Cl)cc2)c2ccc(OCCN3CCCCC3)cc2)cc1F` was tested. Which growth did it give?
**A.** 63% (inactive)

**Q.** For `CC[C@@H](C[C@H](CCO)c1ccccc1)c1cc2ccccc2o1`, which growth is on record?
**A.** 93.1% (inactive)

**Q.** Which growth does the source give for `Cc1nc(Nc2ccc(NC(=S)Nc3ccccc3)cc2)nc2nc(Nc3cccc(Cl)c3)[nH]c(=O)c12` here?
**A.** 110% (inactive)

**Q.** How did the growth turn out when `C=CCN1C(=O)[C@]2(SC1=S)[C@H](c1cccc(Cl)c1)CN(C)[C@]21C(=O)NC2C=CC(Cl)=C[C@H]21` (stereo not given in full) was run?
**A.** 38.7% (inactive)

**Q.** How did the growth turn out when `CN(C)CCn1cc(-c2ccc3c(Nc4ccc(CC(=O)Nc5cccc(F)c5)cc4)ncnc3c2)cn1` was run?
**A.** 52.4% [30 µM] (inactive)

**Q.** `Cc1cc(N(CCCNc2ccnc3cc(Cl)ccc23)Cc2ccccn2)nc(N2CCCC2)n1` was tested. Which growth did it give?
**A.** 76.7% (inactive)

**Q.** Which growth does the source give for `COc1cccc(-c2cnco2)c1OCc1c(C)c(COc2c(OC)cccc2-c2cnco2)c(C)c(COc2c(OC)cccc2-c2cnco2)c1C` here?
**A.** 81.2% (inactive)

**Q.** Which growth does the source give for `N#C/C=C(\c1ccc([N+](=O)[O-])cc1)n1nnc2cc(Cl)c(Cl)cc21` here?
**A.** -4.34% (active)

**Q.** With `COc1ccc(CN2C(=O)/C(=C\c3cc(OC)c(OC)c(OC)c3)c3ccccc32)cc1` as the compound, how does the growth read?
**A.** 2.38% (active)

**Q.** How did the growth turn out when `O=C1CSC(c2ccccc2)N1c1ccccc1` (stereo not given) was run?
**A.** 100% (inactive)

**Q.** With `COc1ccccc1C(=O)NC(=S)Nc1ccc(-c2nc3ccccc3[nH]2)cc1` as the compound, how does the growth read?
**A.** 38.7% (inactive)

**Q.** Which growth does the source give for `CC(=O)Nc1ccc(C(=O)/C=C/c2ccccc2)cc1` here?
**A.** 94.2% (inactive)

**Q.** Which growth does the source give for `CCOC(=O)N1CCc2c(sc3c2C(=O)N[C@H](c2ccc(OC)cc2)N3)C1` here?
**A.** 102% (inactive)

**Q.** `COc1ccc(Cn2cnc3cc(C(=O)Nc4cccc5ccccc45)ccc32)c(OC)c1` was tested. Which growth did it give?
**A.** 3.4% [30 µM] (active)

**Q.** How did the growth turn out when `Cc1nc(Nc2ccc(N)cc2)c2ccccc2n1` was run?
**A.** 93.6% (inactive)

**Q.** For `Cc1cc(-c2ccccc2)cc(SC#N)[n+]1[O-]`, which growth is on record?
**A.** 19.7% (inactive)

**Q.** With `Cc1ccc(NC(=O)C(Cl)Cl)cc1` as the compound, how does the growth read?
**A.** 99.9% (inactive)

**Q.** Which growth does the source give for `Cn1nnnc1-c1ccc(N)cc1` here?
**A.** 98.1% (inactive)

**Q.** `O=C1c2cccc3c(-c4ccc(-c5nc6c7ccccc7c7ccccc7c6[nH]5)cc4)ccc(c23)C(=O)N1CCN1CCNCC1` was tested. Which growth did it give?
**A.** 57.8% (inactive)

**Q.** For `N=C(N)c1ccc(-c2ccc(-c3ccc(Cl)c(Cl)c3)o2)nc1`, which growth is on record?
**A.** 32.2% (inactive)

**Q.** Which growth does the source give for `CN(C)c1ccc2cc(-c3ccccc3F)c(N)nc2c1` here?
**A.** 1.98% (active)

**Q.** For `CC1=CC(=O)C(C(C)C)=CC1=Nc1cc(Br)c(O)c(Br)c1`, which growth is on record?
**A.** -22.9% (active)

**Q.** For `C=C1C(=O)O[C@H]2[C@H]1CC/C(C(=O)NCCCCCCCCNC(=O)/C1=C/CC[C@@]3(C)O[C@H]3[C@H]3OC(=O)C(=C)[C@@H]3CC1)=C\CC[C@@]1(C)O[C@@H]21`, which growth is on record?
**A.** 103% (inactive)

**Q.** For `Nc1ccc(-c2cc3c(Nc4ccc(OCc5cccc(F)c5)c(Cl)c4)ncnc3s2)cc1`, which growth is on record?
**A.** 50.4% (inactive)

**Q.** Which growth does the source give for `O=C1N(c2ccccc2)C(=S)N[C@]12[C@H](c1ccccc1)C1CCCN1[C@]21C(=O)NC2C=CC(Cl)=C[C@H]21` (stereo not given in full) here?
**A.** 102% (inactive)

**Q.** Which growth does the source give for `Cc1ccc(/C(=N\N=C(N)N)c2ccccc2)cc1` here?
**A.** 15.5% (inactive)

**Q.** With `N#C/C(=C\c1ccc(Br)cc1)n1nnc2cc(Cl)c(Cl)cc21` as the compound, how does the growth read?
**A.** 7.03% (active)

**Q.** For `Cn1ccc(Cc2cnc(N)s2)n1`, which growth is on record?
**A.** 102% (inactive)

**Q.** `O[C@H]1CO[C@H]2[C@@H]1OC[C@@H]2Oc1ccc(Nc2nc(Nc3ccc(F)c(Cl)c3)ncc2F)cc1Cl` was tested. Which growth did it give?
**A.** 97.6% (inactive)

**Q.** For `OCCCCc1nccc2c1[nH]c1ccccc12`, which growth is on record?
**A.** 108% (inactive)

**Q.** `CCN(CC)CCNc1ccc(C)c2sc3cc(C)ccc3c(=O)c12` was tested. Which growth did it give?
**A.** 59.2% (inactive)

**Q.** With `COc1cc2oc(-c3cccc(C(=O)Nc4ccc(C#N)cc4)c3)cc(=O)c2c(O)c1OC` as the compound, how does the growth read?
**A.** 51.2% (inactive)

**Q.** With `CC(C)(C)N1CC(OC(N)=O)C1` as the compound, how does the growth read?
**A.** 117% (inactive)

**Q.** For `N#Cc1c(N)nc2c(nnn2-c2cccc(C(F)(F)F)c2)c1N`, which growth is on record?
**A.** 95.8% (inactive)

**Q.** With `Cc1nc(Nc2ccc(S(=O)(=O)Nc3cc(C)on3)cc2)c2ccccc2n1` as the compound, how does the growth read?
**A.** 107% (inactive)

**Q.** `OC(c1cccc(OCc2ccccc2)c1)c1nnc(-c2ccccc2)o1` (stereo not given) was tested. Which growth did it give?
**A.** 89.7% (inactive)

**Q.** How did the growth turn out when `CCCc1cc(=O)oc2c3c(c4c(c12)OC(C)(C)C=C4)O[C@@H](C)[C@H](C)C3=O` was run?
**A.** 0.517% (active)
